Data on 7 compounds can be found in PubChem BioAssay (NCATS).

Molecules are shown by their SMILES. Inconclusive results are not listed. Activity calls are given as the source filed them. Unless noted, the call rests on the fitted dose curve; in most records, active means well fitted inhibition curve with a large enough effect; inconclusive means small, poorly fitted or top-dose-only effect; inactive means flat fitted curve, though single readings scatter. Some results are limits rather than exact numbers.

Assay [1] in a line: AP1 Signaling Pathway (AID 357; active means well fitted curve in either direction with a large enough effect, not every such curve was filed as active; further: on the % scale 0 is the no-effect control and ±100 the full control effect). The method in brief: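 ME-180 cells with beta-lactamase reporter under AP-1 response element, stimulated with EC50 EGF; compounds tested in titration series, 5 h at 37 °C. CCF4 substrate added 2.5 h at room temperature; 460/530 nm emission ratio gave %activity and AC50.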
Assay [2] deals with Glucocorticoid receptor (Homo sapiens) (UniProt P04150). The assay is described as follows: GR-GFP Redistribution (AID 450;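 active means compounds whose dose series gives a full or clear partial fitted curve of increased nuclear translocation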; further: potency means the concentration at half of the fitted maximal effect). Conditions: U2OS GR-GFP nuclear translocation, laser cytometry, 2 h.
For assay [3] the target is unchanged. The experiment in a line: GR-EFC Redistribution (AID 451; calls by dose curve; further: potency means the concentration at half of the fitted maximal effect). The settings on record: CHO-K1 GR-EFC translocation, beta-gal luminescence, 2 h. The method in brief: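 CHO-K1 cells stably expressing nuclear-localized β-gal enzyme acceptor and GR fused C-terminally to the enzyme donor fragment; ligand-driven nuclear translocation restores β-gal by complementation. Compounds titrated up to 46 uM final, 2 h at 37 °C; luminescence read.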

Assay [4] concerns the target Mitogen-activated protein kinase 10 (Mus musculus) (UniProt Q61831). The assay is described as follows: JNK3 AlphaScreen Assay (AID 530; active means well fitted curve in either direction with a large enough effect, not every such curve was filed as active;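 further: kinase came from lysate of stimulated human HepG2 cells; signal reports phosphorylation of biotinylated GST-cJun 1-79 at Ser73 with 10 µM ATP; on the % scale 0 is the no-effect control and ±100 the full control effect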). The method in brief:
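JNK3 came from HepG2 lysates pre-activated with IL-1beta and TNF-alpha and phosphorylated biotinylated GST-cJun (1-79) at 10 uM ATP, pH 7.6, room temperature. Compounds were titrated. AlphaScreen signal used anti-phospho-cJun (Ser73) antibody.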

Assay [5] deals with 3',5'-cyclic-AMP phosphodiesterase 4B (Homo sapiens) (UniProt Q07343). The experiment in a line: qHTS Assay for Inhibitors of PDE-IV (AID 607; active means well fitted activation curve with a large enough effect in the main read-out, with a control signal flat, not every such curve was filed as active; further: % of control where 0% means no effect). The method in brief:
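The readout is membrane depolarisation from a cAMP-sensing CNG channel, detected with a potential dye at ex 535/em 590. Cells were HEK293-derived (endogenous PDE-IV) at 1000 cells/well, titrated up to 22.9 uM final.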
(In general: qHTS replaces the single test concentration by a dilution series.)

Assay [6] is described as follows: qHTS Assay for Lipid Storage Modulators (AID 1519; calls by dose curve). The settings on record: Drosophila S3 cells, BODIPY lipid droplet/cell ratio, laser cytometry, cells loaded with oleic acid. The method in brief: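 Cells seeded at 5,000 per well were treated with compounds over a concentration series and loaded with oleic acid (400 uM, as added). Lipid droplet fluorescence (488 nm excitation, 500-530 nm channel) was read by laser-scanning cytometry and normalized to 20 uM Triacsin C.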

Assay [7] can be described thus: Stat Signaling Pathway (AID 446; active means well fitted curve in either direction with a large enough effect, not every such curve was filed as active;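 further: ME-180 cervical cancer cells given 40 pM IL-6 alongside compound; SIE-controlled beta-lactamase reporter measured as 460/530 nm FRET emission ratio; on the % scale 0 is the no-effect control and ±100 the full control effect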). In outline:
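Screening format detects activators and inhibitors alike: ME-180 SIE-bla cells stimulated at 40 pM IL-6 for 5 hrs with compound, then dual-emission beta-lactamase read at 405 nm excitation.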

In assay [8] the target is Ubiquitin carboxyl-terminal hydrolase 1 (Homo sapiens) (UniProt O94782). The experiment in a line: Inhibitors of USP1/UAF1: Pilot qHTS (AID 504865).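 Further: rhodamine fluorescence freed from ubiquitin-rhodamine substrate followed over time; top concentration of the series differs between compounds; on the % scale 0 is the no-effect control and ±100 the full control effect; nearly all actives have a fitted effect of over 35% in size.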 The method in brief: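 In 50mM HEPES pH 7.8 containing 0.5mM EDTA, 1mM TCEP, 0.1 mg/ml BSA and 0.01% Tween-20, 1nM USP1/UAF1 is exposed to compound for 15 min, then Ub-Rho (150nM final) is added and fluorescence is read over time.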

The test system of another assay is C2A. The experiment in a line: qHTS profiling for inhibitors of Plasmodium falciparum proliferation (AID 504749). Further: nearly all actives have a fitted effect of over 60% in size. Further: potency means the concentration at half of the fitted maximal effect.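 On activity, negative = inhibition: 0% = DMSO vehicle and full inhibition = artemisinin control.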 The settings on record: P. falciparum in erythrocytes, SYBR Green DNA, 72 h; series mostly up to 12.8 µM. In outline: (§1)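 P. falciparum-infected erythrocytes (0.3% parasitemia, 2.5% hematocrit final) were exposed to compounds for 72 h at 37 C in 5% CO2, then lysed with SYBR Green buffer overnight at room temperature; parasite DNA fluorescence was normalized to artemisinin and DMSO controls.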

Another assay concerns CP191. Described as above. The settings on record: P. falciparum in erythrocytes, SYBR Green DNA, 72 h; series mostly up to 12.8 µM. The method in brief: as §1
For the next assay, the system named is CP238. The description is as above. The settings on record: P. falciparum in erythrocytes, SYBR Green DNA, 72 h; series mostly up to 12.8 µM. The method in brief:
as §1

In another assay the test system is CP256. The assay is described as above. The settings on record: P. falciparum in erythrocytes, SYBR Green DNA, 72 h; series mostly up to 12.8 µM. In outline: as §1
The test system of the next assay is FAB9. The description is as above. Conditions: P. falciparum in erythrocytes, SYBR Green DNA, 72 h; series mostly up to 12.8 µM. The method in brief:
as §1

In another assay the test system is JCK. The description is as above. The settings on record: P. falciparum in erythrocytes, SYBR Green DNA, 72 h; series mostly up to 12.8 µM. The method in brief: as §1
Another assay concerns SC27B. Described as above. Conditions: P. falciparum in erythrocytes, SYBR Green DNA, 72 h; series mostly up to 12.8 µM. In outline: as §1
Test in assay [9]: as above
Conditions: P. falciparum in erythrocytes, SYBR Green DNA, 72 h, at 12.8 µM (top of the series). The method in brief: as §1

A further assay has as its system CP217. The assay is described as above. The settings on record: P. falciparum in erythrocytes, SYBR Green DNA, 72 h; series mostly up to 12.8 µM. The method in brief: as §1
In another assay the test system is CP250. Described as above. Conditions: P. falciparum in erythrocytes, SYBR Green DNA, 72 h; series mostly up to 12.8 µM. In outline:
as §1

Another assay concerns PC49. Described as above. The settings on record: P. falciparum in erythrocytes, SYBR Green DNA, 72 h; series mostly up to 12.8 µM. In outline: as §1
A short description of assay [10]: NFAT Signaling Pathway (AID 444; active means well fitted curve in either direction with a large enough effect, not every such curve was filed as active;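 further: carbachol stimulus at about its EC50 of 1 µM final; on the % scale 0 is the no-effect control and ±100 the full control effect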). Conditions: Jurkat NFAT-bla M1, carbachol, beta-lactamase ratio, 5 h; at 17.2 µM (top of the series) unless noted. The method in brief: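 Jurkat cells carrying an NFAT-driven β-lactamase reporter and co-transfected muscarinic M1 receptor were treated with compound plus carbachol (1 uM final, an EC50 level) for 5 h at 37 °C. CCF4 loading followed for 1 h at RT; 460/530 nm ratio gave %activity.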

[11] abbreviates: measured here: cell count channel max response.
Where [12] appears, read: measured here: lipid channel max response.

Ubiquitin carboxyl-terminal hydrolase 1 (Homo sapiens), sequence (O94782 whole entry, looked up): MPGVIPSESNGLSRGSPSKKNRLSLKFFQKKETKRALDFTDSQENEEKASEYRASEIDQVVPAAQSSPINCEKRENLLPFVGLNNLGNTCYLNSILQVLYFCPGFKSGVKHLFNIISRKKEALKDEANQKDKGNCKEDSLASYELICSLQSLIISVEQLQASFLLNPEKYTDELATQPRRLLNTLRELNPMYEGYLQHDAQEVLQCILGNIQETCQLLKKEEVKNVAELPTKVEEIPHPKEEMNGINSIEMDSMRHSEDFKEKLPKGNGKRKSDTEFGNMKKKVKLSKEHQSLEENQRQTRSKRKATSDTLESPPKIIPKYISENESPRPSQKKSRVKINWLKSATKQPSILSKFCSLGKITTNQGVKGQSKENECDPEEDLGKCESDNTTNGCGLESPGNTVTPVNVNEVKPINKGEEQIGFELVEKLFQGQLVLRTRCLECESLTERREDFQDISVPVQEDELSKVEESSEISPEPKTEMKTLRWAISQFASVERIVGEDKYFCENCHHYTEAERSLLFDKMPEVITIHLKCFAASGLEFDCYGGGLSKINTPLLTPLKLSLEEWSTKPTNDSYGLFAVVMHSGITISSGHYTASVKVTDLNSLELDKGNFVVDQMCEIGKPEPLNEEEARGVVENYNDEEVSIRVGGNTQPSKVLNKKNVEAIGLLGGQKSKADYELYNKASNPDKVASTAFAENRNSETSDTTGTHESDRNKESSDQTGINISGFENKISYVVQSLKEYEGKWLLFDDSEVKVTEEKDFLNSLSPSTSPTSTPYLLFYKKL
Glucocorticoid receptor (Homo sapiens), sequence (P04150 whole entry, looked up, the tested form may be a part): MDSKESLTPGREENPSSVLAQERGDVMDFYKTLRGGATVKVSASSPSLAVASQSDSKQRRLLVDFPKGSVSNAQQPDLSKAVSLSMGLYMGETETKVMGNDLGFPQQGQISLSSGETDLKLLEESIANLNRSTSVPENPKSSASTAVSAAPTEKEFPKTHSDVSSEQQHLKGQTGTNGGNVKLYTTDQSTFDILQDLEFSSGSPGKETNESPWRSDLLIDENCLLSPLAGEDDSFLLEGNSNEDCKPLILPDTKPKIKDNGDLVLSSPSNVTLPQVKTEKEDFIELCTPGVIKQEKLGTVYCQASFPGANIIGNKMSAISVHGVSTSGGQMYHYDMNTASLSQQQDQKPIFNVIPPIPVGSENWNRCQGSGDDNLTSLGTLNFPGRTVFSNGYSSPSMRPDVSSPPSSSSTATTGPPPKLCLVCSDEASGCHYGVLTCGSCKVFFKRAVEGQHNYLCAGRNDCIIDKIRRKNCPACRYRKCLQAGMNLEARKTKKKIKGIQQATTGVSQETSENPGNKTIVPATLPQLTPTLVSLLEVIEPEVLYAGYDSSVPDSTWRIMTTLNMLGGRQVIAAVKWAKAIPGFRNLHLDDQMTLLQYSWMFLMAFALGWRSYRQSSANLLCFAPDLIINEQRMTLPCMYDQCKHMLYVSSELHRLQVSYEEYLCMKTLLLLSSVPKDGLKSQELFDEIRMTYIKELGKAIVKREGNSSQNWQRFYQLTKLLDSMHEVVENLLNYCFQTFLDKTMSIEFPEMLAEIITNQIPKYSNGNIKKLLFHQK
3',5'-cyclic-AMP phosphodiesterase 4B (Homo sapiens), sequence (Q07343 whole entry, looked up): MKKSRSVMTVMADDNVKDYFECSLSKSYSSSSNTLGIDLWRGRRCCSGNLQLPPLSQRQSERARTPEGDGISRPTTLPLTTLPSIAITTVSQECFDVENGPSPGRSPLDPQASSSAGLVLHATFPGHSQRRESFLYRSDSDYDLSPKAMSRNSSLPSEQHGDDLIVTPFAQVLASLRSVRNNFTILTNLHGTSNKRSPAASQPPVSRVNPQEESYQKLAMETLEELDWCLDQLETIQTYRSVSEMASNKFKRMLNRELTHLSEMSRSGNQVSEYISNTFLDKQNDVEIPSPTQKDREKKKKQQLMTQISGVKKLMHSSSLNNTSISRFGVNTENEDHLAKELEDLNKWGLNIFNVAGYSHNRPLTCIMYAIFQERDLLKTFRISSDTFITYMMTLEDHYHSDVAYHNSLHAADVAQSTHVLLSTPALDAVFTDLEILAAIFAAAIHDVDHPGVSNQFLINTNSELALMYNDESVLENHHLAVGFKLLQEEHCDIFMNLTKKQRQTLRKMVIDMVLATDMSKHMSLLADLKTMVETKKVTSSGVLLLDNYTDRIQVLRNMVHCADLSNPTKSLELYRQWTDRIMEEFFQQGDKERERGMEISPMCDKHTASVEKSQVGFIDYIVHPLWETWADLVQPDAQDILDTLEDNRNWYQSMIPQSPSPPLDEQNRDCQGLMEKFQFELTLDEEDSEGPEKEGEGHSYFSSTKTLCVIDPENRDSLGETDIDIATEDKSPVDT

For the compound `CS(=O)(=O)Nc1cccc(-c2nc(Nc3ccc(F)cc3)c3ccccc3n2)c1`, the outcome in [1] and in assay [5] was inactive. For the same compound, the Potency in assay [2] and in assay [3] was > 46 µM (inactive) each time. Besides, the Potency entry in assay [4] was “inactive”. Moreover, in assay [6] (at 57.5 µM (top of the series)), the activity change, negative = inhibition is 3.03% (inactive). Further, the max response in [6] (setting [11]) is -21%; in assay [6] (setting [12]), -26.1%.
`c1ccc2c(c1)CCCc1cc(NCCN3CCOCC3)nnc1-2`: the compound was called inactive in assay [1], in assay [7] and in [5]. Moreover, the Potency in assay [2] and in assay [3] was > 20.6 µM (inactive) in each case. Further, the activity change, negative = inhibition in assay [6] (at 25.7 µM (top of the series)) was -1.57% (inactive). Further, the max response in [6] (setting [11]) was 0.476%; in assay [6] (setting [12]), -2.33%. Moreover, the Potency result in assay [8] is “inactive”.
`C#C[C@@]1(O)CC[C@@H]2[C@@H]3CCC4=CC(=O)CC[C@@H]4[C@H]3CC[C@]21CC`: the outcome in assay [1], in assay [7] and in [5] was inactive. For the same compound, the Potency is 0.0832 µM (active) in assay [2] and > 20.6 µM (inactive) in [3]. In addition, the Potency result in [4] and in assay [8] was “inactive” throughout. In addition, the activity change, negative = inhibition in assay [6] (at 25.7 µM (top of the series)) is -1.97% (inactive). In addition, the figures for the max response in assay [6] (setting [11]) and in assay [6] (setting [12]) were -10.3% and -10.4%, respectively.
As for `OCCN1CCN(CCC=C2c3ccccc3Sc3ccc(Cl)cc32)CC1`, the compound was classed as inactive in [1], in [7] and in [5]. Moreover, the Potency in assay [2] was > 20.6 µM (inactive); in assay [3] it was > 20.6 µM (inactive); in the assay on CP191, 3.98 µM (active); in the assay with CP256, 3.55 µM (active). The Potency result (in assay [4]; in [8]; with C2A; in the assay on CP238; in the assay with FAB9; in the assay on JCK) was “inactive” each time. The Potency entry in the assay on SC27B is “inactive”. Moreover, the activity change, negative = inhibition in assay [6] (at 25.7 µM (top of the series)) was -7.08% (inactive). Further, the values for the max response in assay [6] (setting [11]) and in assay [6] (setting [12]) were -13.2% and -20.1%, respectively.
As to `C[C@@H]1C[C@H](OC(=O)[C@@H](O)c2ccccc2)CC(C)(C)N1C`, the result in assay [1], in assay [7] and in assay [5] was inactive. The Potency in assay [2] is > 20.6 µM (inactive). Further, in [4], the Potency entry is “inactive”. The activity change, negative = inhibition in assay [6] (at 25.7 µM (top of the series)) was -2.91% (inactive). Further, the results for the max response in assay [6] (setting [11]) and in assay [6] (setting [12]) were -2.86% and -7.41%, respectively.
For `CN1CCN([C@@H](c2ccccc2)c2ccc(Cl)cc2)CC1`, the call in [1], in [7] and in [5] was inactive. Also, the Potency in assay [2] was > 20.6 µM (inactive); in [3], > 20.6 µM (inactive); with CP256 it was 3.55 µM (active). Also, the Potency entry (in assay [4]; in assay [8]; in the assay on C2A; in the assay with CP191; with CP217; in the assay with CP238) was “inactive” each time. Further, the Potency result with CP250, in the assay on FAB9, with JCK, in the assay on PC49 and in the assay with SC27B was “inactive” each time. For the same compound, the activity change, negative = inhibition in [6] (at 25.7 µM (top of the series)) is -3.4% (inactive). Besides, the max response is -16% in assay [6] (setting [11]) and -18.7% in [6] (setting [12]). For the same compound, the activity, negative = inhibition in assay [9] (parasite line A) is 1.67% (inactive); in assay [9] (parasite line B), -12.4% (inactive).
As to `COCCOC(=O)C1=C(C)NC(C)=C(C(=O)OC(C)C)[C@H]1c1cccc([N+](=O)[O-])c1`, the outcome in assay [1], in [7] and in assay [5] was inactive. Besides, the activity change, negative = inhibition is -10.3% (inactive) in assay [10] and -3.07% (inactive) in [6] (at 25.7 µM (top of the series)). Besides, the Potency in assay [2] and in assay [3] was > 20.6 µM (inactive) throughout. Besides, the Potency result in assay [4] and in assay [8] was “inactive” each time. For the same compound, the max response in [6] (setting [11]) was -5.25%; in assay [6] (setting [12]), -6.94%.
